In the supplement of paper PMC10849652:
Of roughly 7,900 targets only a part is listed; those with a hit were picked by preference. About 0.6% of all pairs of compound and target were hits. Values without a mark were called inactive.

Key:
Experiment in all cases: log2 fold change, soluble protein after heating vs DMSO (PISA); higher = thermal stabilisation; K562 cells, 10 uM, 30 min; active = over 0.2 and 3.5 SD of the protein, either way, in both replicates (recomputed)
filanesib = compound: CON(C)C(=O)N1N=C(c2cc(F)ccc2F)S[C@@]1(CCCN)c1ccccc1 [filanesib]
Procedure, shortened: (§1)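 For each measurement, 10 μM compound was applied for 30 min to K562 cells at 2×10^6 cells/mL. Aliquots were heated for 3 min across 48°C-58°C, pooled, and extracted in PBS with 0.5% NP-40 at 4°C; the supernatant after 21,000xg for 90 min was soluble protein. This was quantified by TMTpro 16plex LC-MS/MS with channel sums equalised, and thermal stability was reported relative to control samples from duplicates, on a log2 fold-change scale.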

alisertib = compound: COc1cc(Nc2ncc3c(n2)-c2ccc(Cl)cc2C(c2c(F)cccc2OC)=NC3)ccc1C(=O)O [alisertib]
Procedure, shortened: as §1

[1] = compound: COc1cc2nc(-c3cc(F)ccc3O)nc(N[C@@H]3CNC[C@H]3C(C)(C)O)c2cc1OC
Procedure, shortened: as §1

[2] = compound: COc1cccc2cc(-c3nc([C@H]4CC[C@H](C(=O)O)CC4)n4ncnc(N)c34)[nH]c12
Procedure, shortened: as §1

lapatinib = compound: CS(=O)(=O)CCNCc1ccc(-c2ccc3ncnc(Nc4ccc(OCc5cccc(F)c5)c(Cl)c4)c3c2)o1 [lapatinib]
Procedure, shortened: as §1

[3] = compound: COC1=CC=C(C=C1)CN2C=CC3=C2C=C(C=C3)C(=O)NO
Procedure, shortened: as §1

pictilisib = compound: CS(=O)(=O)N1CCN(Cc2cc3nc(-c4cccc5[nH]ncc45)nc(N4CCOCC4)c3s2)CC1 [pictilisib]
Procedure, shortened: as §1

zotarolimus = compound: CO[C@H]1C[C@@H]2CC[C@@H](C)[C@@](O)(O2)C(=O)C(=O)N2CCCC[C@H]2C(=O)O[C@H]([C@H](C)C[C@@H]2CC[C@H](n3cnnn3)[C@H](OC)C2)CC(=O)[C@H](C)/C=C(\C)[C@@H](O)[C@@H](OC)C(=O)[C@H](C)C[C@H](C)/C=C/C=C/C=C/1C [zotarolimus]
Procedure, shortened: as §1

idasanutlin = compound: COc1cc(C(=O)O)ccc1NC(=O)[C@@H]1N[C@@H](CC(C)(C)C)[C@](C#N)(c2ccc(Cl)cc2F)[C@H]1c1cccc(Cl)c1F [idasanutlin]
Procedure, shortened: as §1

gefitinib = compound: COc1cc2ncnc(Nc3ccc(F)c(Cl)c3)c2cc1OCCCN1CCOCC1 [gefitinib]
Procedure, shortened: as §1

UniProt Q04446, sequence (Q04446 whole entry, looked up): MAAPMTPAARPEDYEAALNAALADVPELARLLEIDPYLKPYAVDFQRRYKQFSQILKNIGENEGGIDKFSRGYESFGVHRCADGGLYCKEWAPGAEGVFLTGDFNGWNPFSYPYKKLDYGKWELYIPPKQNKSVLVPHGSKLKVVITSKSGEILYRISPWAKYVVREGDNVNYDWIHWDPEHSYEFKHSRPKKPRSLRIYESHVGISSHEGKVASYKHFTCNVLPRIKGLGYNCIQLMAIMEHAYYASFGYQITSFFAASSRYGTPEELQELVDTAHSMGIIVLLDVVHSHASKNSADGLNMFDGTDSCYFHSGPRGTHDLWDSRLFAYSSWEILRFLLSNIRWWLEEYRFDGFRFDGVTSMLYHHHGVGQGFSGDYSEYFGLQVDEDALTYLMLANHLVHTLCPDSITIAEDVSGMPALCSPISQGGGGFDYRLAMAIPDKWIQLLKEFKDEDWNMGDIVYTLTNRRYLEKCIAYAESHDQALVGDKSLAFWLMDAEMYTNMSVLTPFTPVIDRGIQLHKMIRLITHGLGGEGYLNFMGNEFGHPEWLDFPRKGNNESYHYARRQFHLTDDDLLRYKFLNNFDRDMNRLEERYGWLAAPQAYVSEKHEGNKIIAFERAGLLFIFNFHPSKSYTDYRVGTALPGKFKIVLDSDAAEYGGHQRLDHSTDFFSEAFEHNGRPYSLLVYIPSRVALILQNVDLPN
UniProt Q13227, sequence (Q13227 whole entry, looked up): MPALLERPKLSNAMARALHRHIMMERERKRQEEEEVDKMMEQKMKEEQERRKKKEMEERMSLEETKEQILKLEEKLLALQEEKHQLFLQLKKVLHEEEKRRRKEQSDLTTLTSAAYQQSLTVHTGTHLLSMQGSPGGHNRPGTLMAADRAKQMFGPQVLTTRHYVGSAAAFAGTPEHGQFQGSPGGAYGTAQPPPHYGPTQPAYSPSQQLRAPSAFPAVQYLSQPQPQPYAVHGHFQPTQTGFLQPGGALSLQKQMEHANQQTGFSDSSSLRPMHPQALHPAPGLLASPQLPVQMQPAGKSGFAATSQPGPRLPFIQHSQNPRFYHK
UniProt Q7Z4Q2, sequence (Q7Z4Q2 whole entry, looked up): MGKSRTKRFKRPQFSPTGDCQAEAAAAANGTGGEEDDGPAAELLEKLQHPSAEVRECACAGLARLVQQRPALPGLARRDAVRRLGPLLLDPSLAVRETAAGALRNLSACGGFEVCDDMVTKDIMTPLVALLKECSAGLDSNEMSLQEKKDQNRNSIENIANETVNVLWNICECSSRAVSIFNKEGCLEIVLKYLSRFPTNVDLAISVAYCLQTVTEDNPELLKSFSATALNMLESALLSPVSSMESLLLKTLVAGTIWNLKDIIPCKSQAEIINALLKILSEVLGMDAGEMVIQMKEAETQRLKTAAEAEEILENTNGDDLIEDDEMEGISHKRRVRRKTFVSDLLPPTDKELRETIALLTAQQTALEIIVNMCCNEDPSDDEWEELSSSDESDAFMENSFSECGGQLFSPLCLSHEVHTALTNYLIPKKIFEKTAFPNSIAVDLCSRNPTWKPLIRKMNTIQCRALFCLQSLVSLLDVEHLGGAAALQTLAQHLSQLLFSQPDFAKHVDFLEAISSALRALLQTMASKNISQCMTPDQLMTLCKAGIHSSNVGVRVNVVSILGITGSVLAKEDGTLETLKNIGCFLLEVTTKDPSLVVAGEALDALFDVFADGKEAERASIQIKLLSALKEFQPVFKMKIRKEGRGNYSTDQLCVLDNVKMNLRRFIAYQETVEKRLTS
UniProt Q969S8, sequence (Q969S8 whole entry, looked up): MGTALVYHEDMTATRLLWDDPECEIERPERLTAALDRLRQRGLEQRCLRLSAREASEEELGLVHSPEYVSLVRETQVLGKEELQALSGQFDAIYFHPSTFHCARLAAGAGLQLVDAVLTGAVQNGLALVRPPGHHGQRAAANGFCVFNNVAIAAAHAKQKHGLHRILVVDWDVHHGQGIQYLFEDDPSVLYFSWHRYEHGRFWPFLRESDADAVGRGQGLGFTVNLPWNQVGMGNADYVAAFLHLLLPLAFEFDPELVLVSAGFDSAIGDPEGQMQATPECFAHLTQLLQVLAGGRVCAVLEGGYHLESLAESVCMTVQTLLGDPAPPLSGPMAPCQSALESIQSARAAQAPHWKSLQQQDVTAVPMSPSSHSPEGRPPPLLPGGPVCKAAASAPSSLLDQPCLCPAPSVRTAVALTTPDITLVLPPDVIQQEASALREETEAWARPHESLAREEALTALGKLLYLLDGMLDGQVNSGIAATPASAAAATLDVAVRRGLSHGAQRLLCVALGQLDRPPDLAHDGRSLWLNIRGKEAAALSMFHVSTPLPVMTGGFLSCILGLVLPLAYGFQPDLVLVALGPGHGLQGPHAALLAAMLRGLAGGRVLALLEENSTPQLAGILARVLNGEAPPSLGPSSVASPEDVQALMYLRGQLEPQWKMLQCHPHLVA
UniProt Q96SL8, sequence (Q96SL8 whole entry, looked up): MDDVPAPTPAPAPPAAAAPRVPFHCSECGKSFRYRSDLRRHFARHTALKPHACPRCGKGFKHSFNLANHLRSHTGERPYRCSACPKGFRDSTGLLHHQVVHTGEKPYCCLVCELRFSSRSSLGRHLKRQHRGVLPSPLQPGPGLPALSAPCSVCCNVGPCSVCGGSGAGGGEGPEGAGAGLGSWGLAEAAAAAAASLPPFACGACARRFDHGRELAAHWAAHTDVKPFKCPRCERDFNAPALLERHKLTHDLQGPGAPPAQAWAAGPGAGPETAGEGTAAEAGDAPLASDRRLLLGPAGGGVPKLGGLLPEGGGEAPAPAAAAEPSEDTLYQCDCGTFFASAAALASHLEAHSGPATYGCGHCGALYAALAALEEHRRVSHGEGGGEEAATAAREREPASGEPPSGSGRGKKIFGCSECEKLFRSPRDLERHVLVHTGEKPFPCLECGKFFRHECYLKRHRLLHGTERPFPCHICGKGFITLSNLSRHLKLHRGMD
UniProt Q9Y248, sequence (Q9Y248 whole entry, looked up): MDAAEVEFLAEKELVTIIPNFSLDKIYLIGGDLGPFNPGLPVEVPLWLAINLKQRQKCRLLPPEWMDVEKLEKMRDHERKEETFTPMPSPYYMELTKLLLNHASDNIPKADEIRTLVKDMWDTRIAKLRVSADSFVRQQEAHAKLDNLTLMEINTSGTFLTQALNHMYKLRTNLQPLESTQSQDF
UniProt A6NDN3, sequence (A6NDN3 whole entry, looked up): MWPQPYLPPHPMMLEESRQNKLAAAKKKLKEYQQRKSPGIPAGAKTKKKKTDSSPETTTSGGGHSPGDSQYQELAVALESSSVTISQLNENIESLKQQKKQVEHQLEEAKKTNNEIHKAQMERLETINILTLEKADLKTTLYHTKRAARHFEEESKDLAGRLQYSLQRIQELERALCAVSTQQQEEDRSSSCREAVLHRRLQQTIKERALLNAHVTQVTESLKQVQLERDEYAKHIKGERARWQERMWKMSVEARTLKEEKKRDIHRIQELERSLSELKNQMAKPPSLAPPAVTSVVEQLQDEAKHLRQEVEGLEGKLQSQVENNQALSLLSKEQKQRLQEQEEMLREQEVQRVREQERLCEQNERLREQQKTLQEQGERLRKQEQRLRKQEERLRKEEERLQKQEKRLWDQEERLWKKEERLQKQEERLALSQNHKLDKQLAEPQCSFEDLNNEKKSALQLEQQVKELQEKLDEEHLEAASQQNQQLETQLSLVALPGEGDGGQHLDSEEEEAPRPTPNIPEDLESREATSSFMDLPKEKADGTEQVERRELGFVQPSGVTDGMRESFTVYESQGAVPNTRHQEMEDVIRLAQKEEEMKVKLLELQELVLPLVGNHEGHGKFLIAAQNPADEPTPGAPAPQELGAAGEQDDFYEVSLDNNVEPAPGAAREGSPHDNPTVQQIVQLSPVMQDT
UniProt Q9UK97, sequence (Q9UK97 whole entry, looked up): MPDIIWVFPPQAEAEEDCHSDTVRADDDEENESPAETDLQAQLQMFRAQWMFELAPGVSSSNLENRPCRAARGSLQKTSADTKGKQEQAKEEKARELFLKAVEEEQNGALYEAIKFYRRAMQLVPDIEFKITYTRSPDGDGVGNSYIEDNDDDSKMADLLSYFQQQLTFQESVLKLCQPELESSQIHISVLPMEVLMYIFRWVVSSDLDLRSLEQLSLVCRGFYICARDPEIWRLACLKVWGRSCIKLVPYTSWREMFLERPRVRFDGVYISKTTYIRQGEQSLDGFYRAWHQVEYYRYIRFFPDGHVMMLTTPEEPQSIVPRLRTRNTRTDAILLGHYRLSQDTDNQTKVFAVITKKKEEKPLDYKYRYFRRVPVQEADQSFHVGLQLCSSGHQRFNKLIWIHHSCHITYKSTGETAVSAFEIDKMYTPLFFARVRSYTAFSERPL
UniProt P15260, sequence (P15260 whole entry, looked up): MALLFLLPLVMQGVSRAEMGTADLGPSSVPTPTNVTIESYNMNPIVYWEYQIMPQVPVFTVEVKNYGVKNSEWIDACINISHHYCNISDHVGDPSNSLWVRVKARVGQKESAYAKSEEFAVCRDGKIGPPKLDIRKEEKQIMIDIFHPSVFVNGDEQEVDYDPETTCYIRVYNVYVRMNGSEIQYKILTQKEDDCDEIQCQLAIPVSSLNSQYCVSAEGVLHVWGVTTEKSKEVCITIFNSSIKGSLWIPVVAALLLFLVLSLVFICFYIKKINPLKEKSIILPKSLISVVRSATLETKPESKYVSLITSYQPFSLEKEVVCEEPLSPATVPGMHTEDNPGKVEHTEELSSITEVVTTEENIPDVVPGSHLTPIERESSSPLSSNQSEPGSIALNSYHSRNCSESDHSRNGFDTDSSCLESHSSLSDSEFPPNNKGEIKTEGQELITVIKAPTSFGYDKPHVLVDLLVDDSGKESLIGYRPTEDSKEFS
UniProt Q8IVP5, sequence (Q8IVP5 whole entry, looked up): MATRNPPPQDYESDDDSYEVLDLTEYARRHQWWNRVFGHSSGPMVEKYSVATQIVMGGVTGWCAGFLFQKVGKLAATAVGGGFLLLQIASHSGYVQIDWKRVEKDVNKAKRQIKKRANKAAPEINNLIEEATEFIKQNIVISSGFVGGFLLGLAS

Target	log2 fold change (filanesib)	log2 fold change (alisertib)	log2 fold change [1]	log2 fold change [2]	log2 fold change (lapatinib)	log2 fold change [3]	log2 fold change (pictilisib)	log2 fold change (zotarolimus)	log2 fold change (idasanutlin)	log2 fold change (gefitinib)
FUNDC1 (UniProt Q8IVP5)	-0.193	0.011	-0.138	0.172	0.101					
FCF1 (UniProt Q9Y324)	0.405	-0.272	0.1	-0.299	0.157	-0.026	-0.262			
FMR1 (UniProt Q06787)	0.219	-0.023	0.286	0.322	-0.027	-0.3	0.036	0.005		
HDAC10 (UniProt Q969S8)		-0.264	0.049	0.065	0.044		0.084	-0.022	-0.157	0.168
HDAC7 isoform 5 (UniProt Q8WUI4)	0.121	-0.075	0.075	0.046	0.071		-0.004	0.054	0.024	-0.015
FASTKD1 (UniProt Q53R41)	-0.011					-0.037	0.127	-0.192	-0.028	0.473
GOLGA8R (UniProt I6L899)			0.345		-0.093	0.591 (active)	0.01	-0.027	0.022	
HNRNPK isoform 3 (UniProt P61978)	0.077	-0.063		0.005		-0.025	0.057			-0.066
HAUS4 (UniProt Q9H6D7)	0.245	-0.103	0.024	0.323	-0.038		-0.162	0.05	0.126	-0.086
FBXO9 (UniProt Q9UK97)		0.466 (active)	-0.169	0.077	0.012	0.124	0.036	-0.027		0.007
FAT1 (UniProt Q14517)	0.097	-0.267	0.027	-0.098	0.029	0.098	0.041	-0.08		0.023
GOLGA6B (UniProt A6NDN3)	-0.115	-0.092		0.102		0.088	0.144			0.012
HEATR3 (UniProt Q7Z4Q2)	0.007	0.099	-0.083	0.046	0.004	0.027	-0.134	-0.004		0.072
ICMT (UniProt O60725)	-0.189	-0.046	-0.112	0.085	0.206	-0.083			-0.029	0.154
GBE1 (UniProt Q04446)		0.019	-0.168	-0.102	-0.022	0.048		0.045	0.002	
GPS2 (UniProt Q13227)	0.018	-0.067	0.135	0.152	-0.044	-0.108				0.008
FAT2 (UniProt Q9NYQ8)		0.208	0.031	-0.024	-0.089	0.247	-0.497	0.104		
IFNGR1 (UniProt P15260)	0.091	-0.09	0.207	0.143	-0.058		-0.085	-0.067	0.105	0.097
GSE1 (UniProt Q14687)								-0.063		0.224
HBZ, A0A494C057		1.67		0.009						0.151
IDH3A isoform 2 (UniProt P50213)						0.32		-0.056	-0.246	0.029
HDAC1 (UniProt Q13547)	0.059	0.031	0	0.024	0.141		0.06	-0.019	-0.023	0.025
FIZ1 (UniProt Q96SL8)	0.078	0.117		-0.108		-0.081	0.016	0.048		0.001
GINS2 (UniProt Q9Y248)	-0.021	-0.069	0.025	-0.089	-0.026	0.057	-0.119	0.29		0.035
GNL3 (UniProt Q9BVP2)	-0.038	-0.12		0.071			0.061	-0.012	-0.212	0.067
HNRNPUL1 (UniProt M0R247)	0.029		0.117		-0.15	-0.028		-0.468	0.277	0.1
